In PubChem BioAssay (NCI) one finds growth data, which are given here for 40 compounds.

Several values for one entry are separate records, joined by “and”; a condition that tells them apart may be missing. Equal values may be shown once. Compounds without any hit were thinned out: in the full panel of roughly 83,000, 20% have a hit.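 Cell lines were cultured in 96-well plates, exposed to a single compound concentration, and assessed for percent growth 48 hours later.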 A number with no mark means an inactive call. Activity calls are given as the source filed them.

The test system of the experiment is SR leukemia. Kind of experiment: NCI-60 one-dose screen, 48 h (100 = growth as untreated, 0 = no growth, -100 = all killed). The note with it: 10 µM unless noted. How it is done:
Growth inhibition of the SR human tumor cell line is measured as a screen for anti-cancer activity. Cells are grown in 96 well plates and exposed to the test compound for 48 hours. Compounds are tested at a single concentration, which is 10^-5 M for most compounds. The reported endpoint is percent growth (GI% or GIPRCNT), where numbers from 0 - 100% represent growth inhibition, and numbers from -100% - 0 represent cell death. For example, a value of 40 represents 60% growth inhibition. A value of 0 means no net growth occurred over the course of the experiment. A value of -40 indicates 40% of cells at the beginning of the experiment died by the end of the experiment. A value of -100 means all cells are dead at the end of the experiment.
NCI-60 Human Tumor Cell Lines Screen was performed using the standard one-dose NCI protocol, which is described in more detail at https://dtp.cancer.gov/discovery_development/nci-60/default.htm.
Compounds with GIPRCNT values below 10 were considered active. Activity score was based on GIPRCNT using the following formula: […]
Score is 0 for GIPRCNT values of 100 or above, 50 for GIPRCNT values of 0, and 100 for GIPRCNT values of -100.
As to `ON=C(C1CCCCC1)C1CCCCC1`, the growth was 97.2%.

As for `CCCC(=O)Oc1ccc2ccccc2c1`, the growth is 110%.

Turning to `N=C(N)N1CCc2ccccc2C1`, the growth is 75.1% and 93.9%. For `O=C(O)c1c2c(nc3ccccc13)Cc1ccccc1-2`, the growth was 94.9% and 98%. On to `CCC(C)(O)CCC(C)(O)CC` (stereo not given), for which the growth was 97.4%. For `CC(C)(C)C1=CC(=O)C(C(C)(C)C)=CC1=O`, the growth is 78.9% and 97%. Turning to `CN(C)c1ccc(C(=N)c2ccc(N(C)C)cc2)cc1`, the growth was 19.9% and 10.4%. For the compound `CC(C)=NOC(C)C(=O)O` (stereo not given), the growth was 92%. `COc1ccc(C(=O)C(O)c2ccc(OC)cc2)cc1` (stereo not given): the growth is 102% and 94%.

Turning to `COc1ccc(COC=O)cc1`, the growth is 93.5%. As to `N#Cc1c[nH]n2ccnc12`, the growth is 120%. `CC(=O)Oc1cc(C(C)C)c(OCCN(C)C)cc1C`: the growth was 107%. For the compound `Nc1c(S(=O)(=O)O)cc(Br)c2c1C(=O)c1ccccc1C2=O`, the growth was 93.8% and 91.4%. For `NNc1ncnc2cccc(Cl)c12` the value was 108%.

In the case of `O=C(NC(CSSCC(NC(=O)OCc1ccccc1)C(=O)O)C(=O)O)OCc1ccccc1` (stereo not given), the growth is 67.8% and 77.7%. On to `CCOC(=N)c1ccc(C(=N)OCC)cc1`, for which the growth was 91.7%. In the case of `Cc1cnc(N)s1`, the growth was 101%.

As to `COc1ccc(/C=N/Nc2nc3ccccc3s2)cc1`, the growth was 87.9%.

As to `NC1=NC(c2ccccc2)N=C(Nc2ccccc2)N1` (stereo not given), the growth was 2.95% (active). For `CCOC(=O)C(N)Cc1cc(I)c(O)c(I)c1` (stereo not given) the value was 89.3% and 104%; for `O=P(O)(O)OC1C(OP(=O)(O)O)C(OP(=O)(O)O)C(OP(=O)(O)O)C(OP(=O)(O)O)C1OP(=O)(O)O.[Cu+2]` (stereo not given), 81.4%. As for `Oc1ccc(O)c(-c2ccccc2)c1`, the figure is 4.96% (active).

On to `CCC(=O)Oc1ccc(OCc2ccccc2)cc1`, for which the growth was 80.9% and 97.4%. In the case of `Cc1cccc(Cl)c1N`, the growth is 98.9%. Turning to `Cc1cc(O)c(C(C)C)cc1N=O`, the growth is 110%. For `O=[N+]([O-])c1ccc(N/N=C/C2CCCCCC2)c([N+](=O)[O-])c1`, the growth is 82.9%.

On to `COc1cc(C2c3cc4c(cc3C(OC(=O)C[n+]3ccccc3)C3COC(=O)C23)OCO4)cc(OC)c1OC` (stereo not given), for which the growth was 11.5%. For `COc1cc2oc3cc(=O)cc4oc(-c5ccccc5)cc(c2c2c1CCC(c1ccccc1)O2)c43` (stereo not given), the growth is 69.6%. On to `N#CC(=S)Nc1ccc(Cl)c(Cl)c1`, for which the growth was 9.44% (active). `C/C(=C\c1ccccc1)C(O)C(=O)c1nc2ccc([N+](=O)[O-])cc2[nH]c1=O` (stereo not given): the growth is 102%. Turning to `COc1ccc(/C=N/NC(N)=S)cc1`, the growth was 107%. In the case of `COc1ccc([N+](=O)[O-])cc1OC`, the growth was 89.4% and 108%. As for `Nc1ccc(O)c(C(=O)O)c1`, the figure is 99.8%; as for `N=C(N=C(N)N)N1CCOCC1`, 103%; as for `CCCCCCCCCCCCCCCCC(=O)O`, 94.3%.

As for `CC1(C)OC(=O)C(=Cc2ccc(C#N)cc2)C(=O)O1`, the growth was 93.5% and 89%. Take `Cc1cc(=NO)cc(C)n1O`: the growth was 72.5%. In the case of `CCN(CC)C(=S)SCCO`, the growth was 92.5%. For `CC1=CC(=O)C=CC1=Nc1ccc(N(C)C)cc1`, the growth was 29.3%. With `CN(C)C(=N)N=C(N)N`, the growth is 133%.
